Among the data in PubChem BioAssay are inhibition, activation and activation (% of control) values, retold here.

Molecules are shown by their SMILES. A number with no mark means an inactive call. Some of the results follow. The source made the active and inactive calls.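 Rule for the calls, unless noted: active = inhibition above the mean plus 3 SD of solvent-only control wells, limit set per screening run (cut at about 16% in these data); inactive = the rest.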

A short description of assay [1]: blockers of IL-6 STAT3 signaling – U3A cells, luciferase, luminescence, confirmation (AID 1265;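 active = inhibition above the hit cutoff computed for the primary STAT3 screen, cut at about 44% in these data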;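 note: 0% = IL-6 plus DMSO and 100% = IL-6 plus nifuroxazide control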). The conditions noted are these: IL-6 STAT3 luciferase reporter, at 5.7 µM, stronger effect = higher value, cell line lacks STAT1. Background: A reporter such as luciferase makes a cellular process visible.
A short description of assay [2]: inhibition of TNF-alpha-driven NF-kB transcription – cell-based, HEK293T, luciferase, TNF-alpha stimulus, counter-screen for STAT3 inhibitor project, confirmation (AID 1308;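 active = inhibition above the mean of solvent-only control wells plus 3 SD, cutoff set per campaign, cut at about 13% in these data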;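 note: 0% = TNF-alpha with DMSO and 100% = TNF-alpha with MG high control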). The conditions noted are these: HEK293T NF-kB luciferase reporter, TNF-alpha induced; at 5.7 µM; stronger effect = higher value.
The nature of assay [3]: inhibition of STAT1-driven transcription – cell-based, NIH 3T3, luciferase luminescence, IFN-gamma, counter-screen for STAT3 inhibitor project, confirmation (AID 1317).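 Note: 0% = DMSO with IFN-gamma and 100% = nifuroxazide control.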 The note with it: NIH 3T3 STAT1-luciferase reporter, IFN-gamma induced, at 5.7 µM, stronger effect = higher value. For orientation: A counterscreen serves to expose hits that act by an unwanted route or on another target.

The target of assay [4] is Neuropeptide Y receptor type 2 (Homo sapiens) (UniProt P49146). Briefly: human Y2 receptor positive modulation or activation – cell-based, confirmation (AID 1539; in the data active = activation above about 33%). The conditions noted are these: cell-based NPY-Y2 potentiator/agonist assay; at 3.6 µM; stronger effect = higher value.
Assay [5] concerns the target Neuropeptide Y receptor type 1 (Homo sapiens) (UniProt P25929). Briefly: human Y1 receptor positive modulation or activation – cell-based, fluorescence, counter-screen for NPY-Y2 potentiator project (AID 1651; in the data active = activation above about 45%;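 note: cells stimulated with submaximal NPY then isoproterenol with phosphodiesterase inhibitor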). The note with it: Y1 HEK293-CNG cells, membrane potential fluorescence; at 3.6 µM; stronger effect = higher value.
The target is the same in assay [6]. Kind of assay: human Y1 receptor agonism, CNGC membrane potential – cell-based, fluorescence, selectivity assay for NPY-Y2 potentiator project (AID 1702;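 active = activation above the mean of DMSO-only control wells plus 3 SD, cut at about 18% in these data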;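 note: cells stimulated with 1 µM isoproterenol plus the PDE inhibitor Ro 20-1724; 0% = isoproterenol with DMSO and no NPY and 100% = 40 nM NPY; Y1 agonists lower the membrane potential dye signal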). The note with it: HEK293 Y1-CNGC, at 3.6 µM, stronger effect = higher value.
A short description of assay [7]: blockers of isoproterenol-driven CNG channel signal – cell-based, HEK293-CNG parental, membrane potential fluorescence, counter-screen for NPY-Y2 potentiator project (AID 1703;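 active = inhibition above the control-well mean plus 3 SD of those wells, cut at about 22% in these data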;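 note: 0% = DMSO with isoproterenol and 100% = DMSO without isoproterenol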). The note with it: isoproterenol cAMP, at 3.6 µM, stronger effect = higher value.
Assay [8] has as its target Neuropeptide Y receptor type 2 (Homo sapiens) (UniProt P49146). Briefly: agonism at human Y2 receptor without NPY – cell-based, fluorescence, counter-screen for NPY-Y2 potentiator project (AID 1710;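 active = activation above the mean of solvent-only control wells plus 3 SD, cut at about 10% in these data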;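 note: cells stimulated by isoproterenol with no NPY added so direct agonism is tested; 0% = DMSO with isoproterenol alone and 100% = NPY at EC100 plus isoproterenol; agonism lowers probe fluorescence through less cAMP and CNG channel opening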). The note with it: HEK293 Y2/CNGC cells, membrane potential fluorescence, agonist mode; at 3.6 µM; stronger effect = higher value.
Assay [9] has as its system transactivating tegument protein VP16 (Human herpesvirus 1). Kind of assay: compounds suppressing VP16-driven luciferase signal – cell-based, luminescence, single concentration, counter-screen for SRC2 inhibitor project (AID 652007; in the data active = inhibition above about 36%). The note with it: cell-based VP16 transactivation luciferase reporter, at 8.9 µM, stronger effect = higher value.
In assay [10] the target is Nuclear receptor coactivator 2 (Homo sapiens) (UniProt Q15596). Briefly: inhibition of GAL4-SRC2 driven luciferase expression – cell-based, luminescence, HEK293, triplicate, confirmation (AID 652008;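 active = mean inhibition above 46.5%, the solvent-only control mean plus 3 SD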;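 note: 0% = DMSO-treated cells and 100% = Gossypol at 36 µM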). The conditions noted are these: HEK293 GAL4-SRC2 luciferase reporter, at 8.9 µM, stronger effect = higher value.
A short description of assay [11]: potentiators of IFN-gamma STAT1 reporter activity – cell-based, HTS, luciferase reporter, confirmation (AID 1262;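 active = activation above a set limit carried over from the earlier primary STAT1 screen, cut at about 140% in these data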;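 note: simple ratio to median IFN-gamma plus DMSO wells so 0% means no light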). The note with it: NIH 3T3 STAT1-luciferase reporter, IFN-gamma potentiation, luminescence; at 5.7 µM; stronger effect = higher value; 100% = IFN-gamma EC80 alone, no compound.
Assay [12] is described as follows: enhancement of NF-kB transcriptional signalling – cell-based, HEK293T, luciferase luminescence, TNF-alpha, counter-screen for STAT1 activator project (AID 1306;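 active = activation above the mean of solvent-only control wells plus 3 SD, set per campaign, cut at about 130% in these data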;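 note: TNF-alpha given at a submaximal dose yielding about 80% of full reporter signal; values are well signal over median control so 100% means no change and 0% no light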). The note with it: HEK293T NF-kB luciferase reporter, TNF-alpha stimulated, at 5.7 µM, stronger effect = higher value, 100% = TNF-alpha with vehicle only.
For assay [13], the target named is Signal transducer and activator of transcription 3 (Homo sapiens) (UniProt P40763). Briefly: enhancers of IL-6 STAT3 transcription – U3A cells, luciferase, luminescence, counter-screen for STAT1 activator project, confirmation (AID 1316;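 active = activation above the solvent-only control well mean plus 3 SD, set per plate batch, cut at about 110% in these data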;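 note: 0% = no luminescence and 100% = median IL-6 plus DMSO wells; higher means more STAT3 reporter activation so hits are non-selective activators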). The conditions noted are these: U3A cells STAT3-luciferase reporter, IL-6, luminescence; at 5.7 µM; stronger effect = higher value; 100 = IL-6 alone, no compound effect; cells lack STAT1.

Assay [14] has as its system DAF-12 nuclear receptor (Heterodera glycines), GAL4-LBD fusion. Briefly: hgDAF-12 GAL4 fusion reporter activation, retest – cell-based, luminescence, HEK293, GAL4-LBD fusion, confirmation (AID 743050;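 active = mean activation over triplicate wells above the hit cutoff derived from the earlier primary screen, cut at about 11% in these data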;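 note: 0% = DMSO low control and 100% = 2 mM sodium butyrate high control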). The conditions noted are these: HEK293 GAL4-hgDAF12 luciferase reporter, agonist mode; at 6.8 µM; stronger effect = higher value; percent of butyrate response.
Assay [15] deals with Oxysterols receptor LXR-beta (Homo sapiens) (UniProt P55055). Briefly: nonspecific reporter activation via LXR – cell-based, luminescence, HEK293, H. glycines campaign, counter-screen for hgDAF-12 agonist project, confirmation (AID 743051;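 active = mean activation of the triplicate above a set limit carried over from the primary screen, none filed active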). The conditions noted are these: HEK293 Gal4-LXR luciferase reporter, 24 h; at 6.8 µM; stronger effect = higher value.
Assay [16] is described as follows: suppression of KLF5 promoter-driven luciferase – DLD-1 cells, luminescence, confirmation (AID 1834;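 active = inhibition above a set limit taken from the earlier primary screen, cut at about 63% in these data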;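 note: 0% = DMSO wells and 100% = LY294002 at 200 µM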). The note with it: DLD-1 KLF5 promoter firefly luciferase reporter, at 4 µM, stronger effect = higher value.
Assay [17] can be described thus: IEC-6 intestinal cell killing – luminescence, triplicate, cytotoxicity control for KLF5 inhibitor project (AID 1905; in the data active = inhibition above about 23%;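 note: cells exposed to compounds for 48 hours before viability read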). The conditions noted are these: IEC-6 rat intestinal cells, viability luminescence; at 4 µM; stronger effect = higher value.
Assay [18] deals with Fam108b (Abhd17b) serine hydrolase [Mus musculus]. Briefly: inhibition of Fam108b (Abhd17b) hydrolase – biochemical, fluorescence polarization, triplicate, counter-screen for RBBP9 inhibitor project, confirmation (AID 1978;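 active = inhibition above a limit from the primary screen, the mean over all compounds plus 3 SD, cut at about 19% in these data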;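 note: 0% = median of active Fam108b wells and 100% = catalytically dead S170A mutant; inhibitors free the probe so polarization falls as inhibition rises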). The note with it: recombinant Fam108b, FP-Rh probe fluorescence polarization; at 9.51 µM; stronger effect = higher value. Background: Fluorescence polarisation rises when a labelled molecule tumbles more slowly, as on binding a larger partner.

In assay [19] the target is Protein phosphatase methylesterase 1 (Homo sapiens) (UniProt Q9Y570). Kind of assay: human PME-1 methylesterase inhibition confirmation – biochemical, fluorescence polarization, FP-Rh probe, triplicate (AID 2171;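 active = inhibition above the hit cutoff set in the earlier primary screen, cut at about 27% in these data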;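 note: 0% = enzyme with DMSO and 100% = wells lacking PME-1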). The conditions noted are these: recombinant PME-1, FP-Rh probe fluorescence polarization; at 5.9 µM; stronger effect = higher value.
Assay [20] deals with Photoreceptor-specific nuclear receptor (Homo sapiens) (UniProt Q9Y5X4). Kind of assay: retest of NR2E3-NCOR disrupting agonists – cell-based, luminescence, CHO-S two-hybrid, confirmation (AID 624378;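 active = average inhibition above a cutoff equal to the mean inhibition of all tested compounds plus one SD, cut at about 70% in these data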;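 note: 0% = DMSO in NR2E3 cells and 100% = DMSO in cells lacking NR2E3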). The note with it: CHO-S mammalian two-hybrid NR2E3-NCOR, luciferase luminescence; at 3.98 µM; stronger effect = higher value.
The nature of assay [21]: reduced OD of V66 E. coli with T4 gene 2 phage – absorbance, RecBCD inhibitor project, confirmation (AID 651982;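 active = mean inhibition over triplicates exceeding the hit threshold derived in the original primary screen, cut at about 11% in these data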). The note with it: E. coli V66 + T4 2- phage, growth OD; at 11.9 µM; stronger effect = higher value.
The nature of assay [22]: bacterial growth inhibition – absorbance, high throughput, counter-screen for RecBCD inhibitor project (AID 651983; in the data active = inhibition above about 20%;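 note: E. coli strain V66 grown with compound alone and no phage infection; 0% = bacteria with DMSO vehicle only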). The conditions noted are these: E. coli viability, absorbance (OD) growth; at 11.9 µM; stronger effect = higher value.
Assay [23] in a line: reduced optical density, T4-challenged addAB+ bacteria – absorbance, E. coli V3065, T4 phage, counter-screen for RecBCD inhibitor project, confirmation (AID 651984;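 active = mean inhibition above the solvent-only control wells' mean plus 3 SD, cut at about 22% in these data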;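 note: higher means less bacterial growth from phage killing when AddAB is blocked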). The conditions noted are these: E. coli expressing H. pylori AddAB + T4 phage, OD growth; at 11.9 µM; stronger effect = higher value; gene 2 mutant T4, recBCD-deleted host.
In assay [24] the target is Insulin-degrading enzyme (Homo sapiens) (UniProt P14735). Briefly: cellular IDE Abeta-cleavage inhibition – fluorescence polarization, HEK cells, FAbetaB substrate, confirmation (AID 435028;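 active = mean inhibition across triplicate wells above the cutoff set by the earlier primary insulin-degrading enzyme screen, cut at about 16% in these data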;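 note: 0% = DMSO wells and 100% = 60 µM reference IDE inhibitor Ii1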). The note with it: at 5.59 µM, stronger effect = higher value.
Assay [25] can be described thus: HEK cell viability loss – luminescence, cytotoxicity control for IDE inhibitor project (AID 449730; in the data active = inhibition above about 22%;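 note: 0% = vehicle wells and 100% = reference cytotoxic drug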). The note with it: HEK293 cytotoxicity, ATP luminescence; at 5.59 µM; stronger effect = higher value.
Assay [26] is described as follows: nonselective effects on VP16 transactivation – cell-based, luminescence, CHO-S, high throughput, counter-screen for NR2E3 agonist project, confirmation (AID 624379;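 active = mean inhibition above a cutoff equal to the average over all tested compounds plus one standard deviation, cut at about 70% in these data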;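 note: 0% = DMSO with VP16-transfected cells and 100% = DMSO with cells lacking VP16; higher means less reporter light so more repression of VP16 activity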). The conditions noted are these: CHO-S GAL4-VP16 luciferase reporter, at 3.98 µM, stronger effect = higher value.
The nature of assay [27]: VP16-driven transactivation reporter suppression – cell-based, luminescence, HEK293, counter-screen for COUP-TFII antagonist project (AID 687007; in the data active = inhibition above about 13%). The note with it: HEK293 Gal4-VP16 luciferase reporter, at 8.5 µM, stronger effect = higher value.
Assay [28] addresses COUP transcription factor 2 (Homo sapiens) (UniProt P24468). Briefly: retest of COUP-TFII reporter suppressors – cell-based, luciferase reporter, HEK293, triplicate, confirmation (AID 687008;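 active = mean inhibition over three repeats above a set limit taken from the earlier primary screen, cut at about 38% in these data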;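 note: 100% = cells given the luciferase reporter alone without the COUP-TF2 vector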). The conditions noted are these: HEK293 NGFI-A luciferase reporter, luminescence; at 8.5 µM; stronger effect = higher value.

Chain of Neuropeptide Y receptor type 2 (Homo sapiens) (P49146 whole entry, looked up): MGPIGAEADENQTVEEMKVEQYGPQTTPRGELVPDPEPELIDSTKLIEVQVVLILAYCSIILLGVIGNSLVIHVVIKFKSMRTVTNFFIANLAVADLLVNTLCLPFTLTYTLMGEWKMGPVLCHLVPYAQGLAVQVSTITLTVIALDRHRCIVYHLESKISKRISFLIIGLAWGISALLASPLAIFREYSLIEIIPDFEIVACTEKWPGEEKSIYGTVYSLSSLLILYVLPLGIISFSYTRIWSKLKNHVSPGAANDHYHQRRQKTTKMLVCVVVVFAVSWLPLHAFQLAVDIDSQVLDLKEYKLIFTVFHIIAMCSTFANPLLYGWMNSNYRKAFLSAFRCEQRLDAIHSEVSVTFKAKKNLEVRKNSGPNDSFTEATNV
Chain of Neuropeptide Y receptor type 1 (Homo sapiens) (P25929 whole entry, looked up): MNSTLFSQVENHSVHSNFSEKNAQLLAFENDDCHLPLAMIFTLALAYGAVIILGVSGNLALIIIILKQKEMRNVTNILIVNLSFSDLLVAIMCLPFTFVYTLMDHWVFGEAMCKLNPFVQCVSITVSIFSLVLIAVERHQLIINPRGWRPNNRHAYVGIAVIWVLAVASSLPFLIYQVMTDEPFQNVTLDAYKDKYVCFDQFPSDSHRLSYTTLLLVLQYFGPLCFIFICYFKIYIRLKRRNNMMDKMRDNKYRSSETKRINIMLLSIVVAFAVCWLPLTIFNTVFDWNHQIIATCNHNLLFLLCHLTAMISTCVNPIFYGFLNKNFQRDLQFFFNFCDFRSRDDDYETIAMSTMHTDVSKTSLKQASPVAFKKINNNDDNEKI
Chain of Photoreceptor-specific nuclear receptor (Homo sapiens) (Q9Y5X4 whole entry, looked up): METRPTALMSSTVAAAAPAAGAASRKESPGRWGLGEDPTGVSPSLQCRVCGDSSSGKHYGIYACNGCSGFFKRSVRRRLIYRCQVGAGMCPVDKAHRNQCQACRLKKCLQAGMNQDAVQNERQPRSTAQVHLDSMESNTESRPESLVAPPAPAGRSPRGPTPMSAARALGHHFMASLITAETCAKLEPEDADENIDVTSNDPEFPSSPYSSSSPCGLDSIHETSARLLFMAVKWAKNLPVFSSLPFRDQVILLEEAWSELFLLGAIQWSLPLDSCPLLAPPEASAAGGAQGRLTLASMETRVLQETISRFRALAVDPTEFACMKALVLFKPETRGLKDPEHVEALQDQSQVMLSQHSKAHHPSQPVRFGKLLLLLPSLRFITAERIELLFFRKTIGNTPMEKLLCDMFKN
Chain of Insulin-degrading enzyme (Homo sapiens) (P14735 whole entry, looked up): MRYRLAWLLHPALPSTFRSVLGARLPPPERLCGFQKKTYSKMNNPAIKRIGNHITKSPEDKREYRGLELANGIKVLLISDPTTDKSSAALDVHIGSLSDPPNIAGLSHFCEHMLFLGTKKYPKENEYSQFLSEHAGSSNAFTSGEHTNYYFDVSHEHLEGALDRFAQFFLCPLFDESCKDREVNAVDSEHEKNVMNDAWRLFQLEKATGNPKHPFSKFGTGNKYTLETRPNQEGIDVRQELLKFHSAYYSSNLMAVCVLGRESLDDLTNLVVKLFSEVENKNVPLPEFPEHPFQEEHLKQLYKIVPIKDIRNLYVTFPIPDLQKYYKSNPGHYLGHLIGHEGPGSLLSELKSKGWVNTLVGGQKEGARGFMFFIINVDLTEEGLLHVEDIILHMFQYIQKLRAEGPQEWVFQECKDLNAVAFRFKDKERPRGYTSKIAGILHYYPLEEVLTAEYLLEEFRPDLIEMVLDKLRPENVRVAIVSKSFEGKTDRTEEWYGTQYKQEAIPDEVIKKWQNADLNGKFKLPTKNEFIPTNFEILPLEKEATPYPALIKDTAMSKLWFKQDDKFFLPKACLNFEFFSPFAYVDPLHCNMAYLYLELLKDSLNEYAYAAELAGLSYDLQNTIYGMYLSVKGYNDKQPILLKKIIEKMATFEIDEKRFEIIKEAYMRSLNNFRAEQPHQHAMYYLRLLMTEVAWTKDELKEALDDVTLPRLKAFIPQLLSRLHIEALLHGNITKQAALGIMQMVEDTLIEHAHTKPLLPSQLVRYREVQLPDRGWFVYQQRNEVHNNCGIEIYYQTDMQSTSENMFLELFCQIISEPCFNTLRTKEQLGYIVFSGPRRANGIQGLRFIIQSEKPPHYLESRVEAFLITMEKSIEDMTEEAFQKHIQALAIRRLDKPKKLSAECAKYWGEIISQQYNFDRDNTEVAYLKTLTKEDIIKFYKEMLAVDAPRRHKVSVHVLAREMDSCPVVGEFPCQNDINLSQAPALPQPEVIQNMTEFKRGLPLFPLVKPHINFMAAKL
Chain of COUP transcription factor 2 (Homo sapiens) (P24468 whole entry, looked up): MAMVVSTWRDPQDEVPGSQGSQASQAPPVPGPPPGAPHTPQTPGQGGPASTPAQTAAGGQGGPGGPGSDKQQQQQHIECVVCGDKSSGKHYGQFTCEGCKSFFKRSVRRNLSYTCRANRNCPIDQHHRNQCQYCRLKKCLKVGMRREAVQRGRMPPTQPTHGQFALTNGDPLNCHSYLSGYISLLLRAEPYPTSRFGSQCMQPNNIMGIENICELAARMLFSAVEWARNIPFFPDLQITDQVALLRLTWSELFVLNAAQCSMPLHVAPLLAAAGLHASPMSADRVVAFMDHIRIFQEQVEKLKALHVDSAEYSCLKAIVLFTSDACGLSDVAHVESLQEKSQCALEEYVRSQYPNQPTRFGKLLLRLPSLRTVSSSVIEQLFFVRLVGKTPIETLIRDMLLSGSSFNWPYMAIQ
Chain of Protein phosphatase methylesterase 1 (Homo sapiens) (Q9Y570 whole entry, looked up): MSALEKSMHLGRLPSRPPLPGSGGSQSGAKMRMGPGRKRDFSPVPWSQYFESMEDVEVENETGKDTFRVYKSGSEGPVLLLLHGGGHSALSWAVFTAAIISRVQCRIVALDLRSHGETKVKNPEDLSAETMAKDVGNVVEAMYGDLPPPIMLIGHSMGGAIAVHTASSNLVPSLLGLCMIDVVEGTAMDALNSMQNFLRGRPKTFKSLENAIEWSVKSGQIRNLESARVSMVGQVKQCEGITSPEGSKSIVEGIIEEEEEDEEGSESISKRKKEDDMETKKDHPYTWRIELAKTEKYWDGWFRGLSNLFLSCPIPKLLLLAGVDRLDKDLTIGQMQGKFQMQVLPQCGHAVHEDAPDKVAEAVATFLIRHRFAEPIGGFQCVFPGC
Chain of Nuclear receptor coactivator 2 (Homo sapiens) (Q15596 whole entry, looked up, the tested form may be a part): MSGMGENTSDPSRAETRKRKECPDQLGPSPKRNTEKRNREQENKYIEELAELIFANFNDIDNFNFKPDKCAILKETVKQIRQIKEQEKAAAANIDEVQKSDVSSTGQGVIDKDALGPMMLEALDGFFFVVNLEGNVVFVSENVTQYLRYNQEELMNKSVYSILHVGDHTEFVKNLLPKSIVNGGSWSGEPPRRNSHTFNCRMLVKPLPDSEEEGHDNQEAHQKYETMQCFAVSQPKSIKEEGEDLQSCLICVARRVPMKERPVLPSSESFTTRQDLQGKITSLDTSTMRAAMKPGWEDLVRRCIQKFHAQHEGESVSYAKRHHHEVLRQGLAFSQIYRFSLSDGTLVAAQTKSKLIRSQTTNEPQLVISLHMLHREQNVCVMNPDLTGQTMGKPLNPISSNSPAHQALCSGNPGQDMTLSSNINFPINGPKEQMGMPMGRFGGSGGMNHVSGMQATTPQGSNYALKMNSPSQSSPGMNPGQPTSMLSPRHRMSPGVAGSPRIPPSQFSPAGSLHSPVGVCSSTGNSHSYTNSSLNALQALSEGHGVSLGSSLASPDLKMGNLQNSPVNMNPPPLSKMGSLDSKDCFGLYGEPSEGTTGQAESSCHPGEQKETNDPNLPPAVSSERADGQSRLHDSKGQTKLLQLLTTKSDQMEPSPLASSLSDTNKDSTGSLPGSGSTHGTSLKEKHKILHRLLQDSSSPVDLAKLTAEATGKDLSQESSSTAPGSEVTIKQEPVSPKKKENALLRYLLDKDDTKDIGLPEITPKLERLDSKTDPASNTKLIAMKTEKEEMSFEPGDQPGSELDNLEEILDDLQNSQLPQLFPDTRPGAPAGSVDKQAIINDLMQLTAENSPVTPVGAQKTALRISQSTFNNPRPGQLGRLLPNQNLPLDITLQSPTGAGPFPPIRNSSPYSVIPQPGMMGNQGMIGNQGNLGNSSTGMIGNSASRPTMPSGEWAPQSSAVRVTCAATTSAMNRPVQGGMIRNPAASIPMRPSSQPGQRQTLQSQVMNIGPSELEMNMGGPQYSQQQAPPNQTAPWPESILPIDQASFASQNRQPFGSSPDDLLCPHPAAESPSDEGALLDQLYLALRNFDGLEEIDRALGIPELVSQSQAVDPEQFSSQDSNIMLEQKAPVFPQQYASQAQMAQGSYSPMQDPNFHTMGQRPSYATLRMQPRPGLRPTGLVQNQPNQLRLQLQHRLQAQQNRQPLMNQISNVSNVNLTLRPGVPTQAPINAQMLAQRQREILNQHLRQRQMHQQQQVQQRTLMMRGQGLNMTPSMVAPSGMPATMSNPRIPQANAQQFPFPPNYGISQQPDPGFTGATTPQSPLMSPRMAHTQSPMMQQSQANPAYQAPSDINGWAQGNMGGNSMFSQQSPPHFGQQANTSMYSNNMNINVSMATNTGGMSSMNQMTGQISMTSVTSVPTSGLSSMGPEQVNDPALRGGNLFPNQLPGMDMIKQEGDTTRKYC
Chain of Oxysterols receptor LXR-beta (Homo sapiens) (P55055 whole entry, looked up, the tested form may be a part): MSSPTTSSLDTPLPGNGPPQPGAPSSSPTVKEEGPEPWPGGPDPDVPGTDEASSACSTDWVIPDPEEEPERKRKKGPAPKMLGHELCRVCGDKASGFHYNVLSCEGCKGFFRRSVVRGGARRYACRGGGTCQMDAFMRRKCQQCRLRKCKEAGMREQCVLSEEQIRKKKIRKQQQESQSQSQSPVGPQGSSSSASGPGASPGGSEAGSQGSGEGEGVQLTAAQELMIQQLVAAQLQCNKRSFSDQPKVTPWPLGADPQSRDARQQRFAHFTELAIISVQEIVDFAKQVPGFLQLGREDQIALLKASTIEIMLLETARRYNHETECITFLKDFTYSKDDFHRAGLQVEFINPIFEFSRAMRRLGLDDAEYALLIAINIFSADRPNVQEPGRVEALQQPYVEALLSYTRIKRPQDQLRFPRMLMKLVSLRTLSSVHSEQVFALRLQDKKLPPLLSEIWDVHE

Turning to `O=C1NC(Nc2nc3ccccc3s2)(C(F)(F)F)C(=O)N1C1CCCCC1` (stereo not drawn), the inhibition is 51.1% (active) in assay [1], 21.2% (active) in [2] and -9.63% in assay [3].
For `CCOc1cccc(/C=C/c2ccc3ccccc3n2)c1OC(C)=O`, in that order: -2.03%, -34.1% and -15.3%.
With `CN(C)S(=O)(=O)c1ccc(NC(=O)COC(=O)c2n[nH]c3ccccc23)cc1`, the inhibition in [1] is 38.2%; in assay [2], 1.2%; in assay [3], 8.4%; in assay [7], -6.29%; in [9] it was -4.93%; in assay [10] it was 16%. Further, the activation in assay [4] was -2.42%; in assay [5], -36%; in [6], -29.4%; in assay [8], 4.88%.
Regarding `COc1ccc(C2=Nc3cc(C)ccc3OC2)cc1`, the inhibition was 19.3% in [1], -18.5% in assay [2] and -114% in assay [3].
Take `O=C(NCCCn1ccnc1)c1cc(-c2ccccc2)on1`: the activation (% of control) in [11] was 173% (active); in assay [12] it was 165% (active); in [13], 132% (active). In addition, the activation in assay [14] was 57.6% (active); in [15], 0.27%.
For the compound `Cc1ccc(-c2cn3cc([N+](=O)[O-])ccc3n2)cc1`, the inhibition in assay [1] is 60.3% (active); in assay [2], -3.2%; in assay [3] it was -77%.
For `Oc1c(Cl)cc(Cl)c(Cl)c1Cc1c(O)c(Cl)cc(Cl)c1Cl`, the inhibition in assay [1] was 46.3% (active); in [2], 20.9% (active); in assay [3], 41% (active); in [7] it was 15.6%; in [16] it was 88% (active); in assay [17], 31.1% (active). Moreover, the inhibition in assay [18] is 47.1% (active); in assay [19], 10.2%; in assay [20], 98.9% (active); in [21] it was 11.6% (active); in [22], 11.5%; in assay [23], 2.09%. The activation in assay [4] was 24.1%; in [5] it was 3.71%; in assay [6], 14.9%; in assay [8], 24.1% (active).
Take `Cc1ccc(-c2cc(C(=O)N/N=C/C=C/c3ccco3)c3ccccc3n2)cc1C`: the inhibition is -39.2% in [1], 12.6% in assay [2] and -40.9% in assay [3].
`Cc1nc(-c2ccc(NC(=O)c3cccs3)cc2)cs1`: the inhibition in assay [1] was 27.5%; in assay [2] it was -26.7%; in assay [3] it was -111%.
In the case of `CC(C)OCCCNc1ncnc2c1[nH]c1ccc(F)cc12`, the inhibition is 78.6% (active) in [1]; 33.4% (active) in [2]; 31.1% (active) in assay [3]; 17.2% (active) in assay [24]; 75.2% (active) in assay [25]; 96.7% (active) in [20]. Besides, the inhibition was 81.3% (active) in assay [26], -32.6% in assay [27] and 63.3% (active) in assay [28].

A word on the inhibition: it is the change of the read-out against control, counted positive when it falls.
